# Screening data from PubChem.
# ST2 inh – inhibitors of human ST2 (IL1RL1) binding to IL-33, primary screen, biochemical, AlphaLISA | inhibition, % for hits at 17 µM | AlphaLISA ST2-Fc/biotin-IL-33 interaction, 1 h | AID 1259354, 2018 | actives 2.3% (n = 78,000); in the data active = inhibition above about 30%
# Target sequence (Q01638 whole entry, looked up): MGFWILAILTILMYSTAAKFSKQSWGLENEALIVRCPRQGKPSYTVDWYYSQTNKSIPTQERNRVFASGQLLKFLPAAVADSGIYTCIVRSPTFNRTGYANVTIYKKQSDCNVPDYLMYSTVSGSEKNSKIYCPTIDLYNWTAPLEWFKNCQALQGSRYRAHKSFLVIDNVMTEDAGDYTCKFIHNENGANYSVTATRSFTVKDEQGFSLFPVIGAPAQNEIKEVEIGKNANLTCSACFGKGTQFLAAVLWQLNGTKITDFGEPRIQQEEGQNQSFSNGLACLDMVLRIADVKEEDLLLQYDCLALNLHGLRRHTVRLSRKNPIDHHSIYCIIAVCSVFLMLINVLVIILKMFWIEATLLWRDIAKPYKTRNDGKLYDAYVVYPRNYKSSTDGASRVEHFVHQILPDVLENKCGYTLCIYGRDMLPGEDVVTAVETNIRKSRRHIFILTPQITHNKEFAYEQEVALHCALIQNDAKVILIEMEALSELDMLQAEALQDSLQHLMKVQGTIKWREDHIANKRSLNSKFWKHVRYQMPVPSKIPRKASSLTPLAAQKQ
# * = called active by the depositor; i = inactive. Shown is part of a subset that was picked to be rich in hits.
SMILES,ST2 inh
COc1ccc(CCC(=O)Nc2ccc(N(C)C)cc2)cc1,46.0%*
O=C(Cc1ccccc1)Nc1ccc(N2CCCC2)cc1,59.0%*
N#Cc1c(NC(=O)c2cc(-c3ccc4c(c3)OCO4)on2)sc2c1CCC2,i
CCN(Cc1ccc(C(C)=O)cc1)CC1CCOCC1,i
Cc1ccc(N=C2C(=O)N(CN3CCOCC3)c3ccccc32)cc1,i
O=C(Cn1cnc2c(cnn2-c2ccccc2)c1=O)Nc1ccc2c(c1)OCCO2,i
Cc1ccc(/C=C/C(=O)Nc2cc3cc([N+](=O)[O-])ccc3oc2=O)cc1,i
Cc1ccc(CN2CCNC(=O)C2CC(=O)NCCC2=CCCCC2)o1 (centres undefined),i
CC(C)n1cc(CN2CCC(CNC(=O)C3CCCCC3)C2)cn1 (centres undefined),i
N#Cc1c(NC(=O)c2cc(-c3ccco3)on2)sc2c1CCC2,i
CSc1nc2c(c(=O)[nH]1)C(c1cccc(Br)c1)C1=C(CC(C)(C)CC1=O)N2 (centres undefined),i
COc1ccc2cc3cc(C(=O)Nc4cccnc4)oc3nc2c1,i
O=C(O)c1cc2c3c(c1)C1C=CCC1C(c1ccccc1F)N3CC1CC=CC21 (centres undefined),i
O=C(O)c1ccc(O)c(C=Nc2cccc(-c3nc4ccccc4o3)c2)c1,i
COc1ccc(-n2c(N)c(C#N)c3nc4ccccc4nc32)cc1,i
COc1ccc(S(=O)(=O)N=C2C=C(Nc3ccc(C)cc3)C(=O)c3ccccc32)cc1,92.0%*
O=C(c1n[nH]c2c1CCC2)N1CCc2c(c(C(=O)N3CCOCC3)nn2CCCc2ccccc2)C1,i
CN(Cc1cc2c(cc1Cl)OCO2)CC1CCCCO1 (centres undefined),i
O=C1NC[C@@H](CCC(=O)N2CCOCC2)N2C[C@@H](NC(=S)NCc3ccco3)C[C@@H]12,i
COc1ccc(F)cc1S(=O)(=O)NCc1ccc2c(c1)OCO2,i
Cc1ccccc1CN1CCC(CN(CC2CCCO2)C(=O)c2ccc3[nH]ccc3c2)CC1 (centres undefined),i
CCn1c2ccccc2c2cc(CN3CCCN(C)CC3)ccc21,i
CCN1CCN(C(=O)C2CC(=O)N(c3ccc(F)c(Cl)c3)C2)CC1 (centres undefined),i
O=C(Cc1ccccc1)Nc1cc(C(=O)O)c(NC(=O)Cc2ccccc2)cc1C(=O)O,i
O=C(CSc1nc2c(c(=O)n1-c1ccc(Cl)cc1)SCC2)Nc1cccc(Cl)c1,i
SMILES,ST2 inh
Fc1ccc(C2Nc3ccc(Cl)cc3C3C=CCC32)cc1 (centres undefined),i
Cc1ccc(NS(=O)(=O)c2ccc3[nH]c(=O)c(=O)[nH]c3c2)cc1Cl,i
COC(=O)c1nc2n(n1)C(c1ccc(Br)cc1)C1=C(CC(C)(C)CC1=O)N2 (centres undefined),i
O=C(Cc1ccccc1)Nc1ccc(S(=O)(=O)N2CCCC2)cc1,i
O=C1C(Br)=C(Br)C(=O)c2ccccc21,i
CCNc1nc2ccccn2c(=O)c1/C=C1\SC(=O)N(CC)C1=O,30.0%*
CCCCOC(=O)Nc1ccc(N(C)C)cc1,42.0%*
N#Cc1nc(COc2ccccc2)oc1NCc1ccc(F)cc1,34.0%*
CCOc1ccc(OC(=O)Cn2c3ccccc3c(=O)c3ccccc32)cc1,i
Cc1cc(C(=O)Nc2ccc(F)c(Cl)c2)no1,i
CCOc1cc(C2C(C#N)=C(N)OC3=C2C(=O)CC(C)(C)C3)ccc1O (centres undefined),i
Cc1cnc(-n2cnnc2)c(-c2ccc(C(C)N3CCOCC3)cc2)c1 (centres undefined),i
COc1ccc(-c2csc(/C(C#N)=C/c3ccc(Cl)cc3)n2)cc1,34.0%*
Cc1ccnc(CC(C)N(C)C(=O)c2ccc(N(C)C)c3ccccc23)c1 (centres undefined),i
Cc1ccc(NC(=O)c2sc3nc4c(cc3c2N)CCC4)cc1,i
Cc1ccc(N=Cc2ccc(Br)c([N+](=O)[O-])c2)c(O)c1,i
CCOc1ccc(NC(=O)C(=O)NC(C)(C)C)cc1,i
O=c1/c(=C/c2cccc([N+](=O)[O-])c2)sc2n1CN(c1ccc3c(c1)OCO3)CN=2,36.0%*
C=CCc1ccc(OCCOc2ccc(C=O)cc2OC)c(OC)c1,i
COc1ccc2cc3cc(C(=O)Nc4ccc(F)cc4F)sc3nc2c1,35.0%*
COc1ccc(C)cc1Nc1nc(C)[nH]c1[N+](=O)[O-],i
CCOC(=O)C1C(=O)C=C(c2cccc(OC)c2)CC1c1ccc(OC)c(OC)c1 (centres undefined),i
O=C(NC(Cn1ccnc1)c1ccccc1)c1ccc2[nH]c(=O)[nH]c2c1 (centres undefined),i
CCNC(=O)NC(=Nc1nc(C)cc(C)n1)Nc1cc(OC)c(Cl)cc1OC,i
CC(=O)N[C@@H]1C[C@H](CC(C)C)O[C@H](c2c(C)nc3ccc(Cl)cn23)C1,i
SMILES,ST2 inh
CSc1ccc(NC(=O)c2sc3nc(-c4ccc(F)cc4)ccc3c2N)cc1,44.0%*
CCOC(=O)c1c(C)oc2cc(Br)c(OC(C)C(=O)OC)cc12 (centres undefined),i
Cc1ccc2nc(-c3ccc(C)o3)c(Nc3ccc4c(c3)OCCO4)n2c1,i
O=C1CO[C@H]2CN(CC3CC3)C[C@H]2N1c1ccccc1,i
O=C(Nc1ncc(S(=O)(=O)c2ccc([N+](=O)[O-])cc2)s1)c1ccccc1Br,i
CCOc1ccc(/C=C2\N=C(c3cc([N+](=O)[O-])cc([N+](=O)[O-])c3)OC2=O)cc1,40.0%*
O=c1oc(-c2ccccc2)nc2sc3c(c12)CCCCC3,36.0%*
COc1cccc(NC(=O)CCC2CCN(Cc3nc4ccccc4n3C)CC2)c1,i
O=C(NCc1cccnc1N1CCOCC1)c1ccc(Cl)s1,i
COc1ccc2cc3cc(C(=O)Nc4ccc(F)cc4Cl)oc3nc2c1,i
COc1ccccc1-n1cc2c([N+](=O)[O-])cc([N+](=O)[O-])cc2n1,35.0%*
COc1cccc(CN2CCCC(O)(CN3CCSCC3)C2=O)c1OC (centres undefined),i
COc1ccc(N(CC(=O)NCc2ccccc2C)S(C)(=O)=O)cc1Cl,i
N#CC1=C(N)Oc2n[nH]c(-c3ccccc3)c2C1C1CC=CCC1 (centres undefined),i
Cc1ccc(COC(=O)c2nonc2N)c(C)c1,i
O=C(Cc1cccs1)Nc1ccccc1NC(=O)Cc1cccs1,i
CCOC(=O)C1=C(C)NC2=C(C(=O)c3ccccc32)C1c1ccc(C)cc1 (centres undefined),i
Cc1ccc(C(N)=NC(=NS(=O)(=O)c2ccccc2)c2ccccc2)cc1,i
COc1cccc(OCC(O)CN2CCOCC2)c1 (centres undefined),i
Cc1cccc(CSC2=NCCN2C(=O)c2ccc(F)cc2)c1,i
CCc1c(C)sc(NC(=O)c2cc(-c3ccc4c(c3)OCO4)on2)c1C#N,i
CC1(C)CCN2CCC(C)(C)c3c(O)ccc1c32,73.0%*
O=C1CC(NCc2cccc3cccnc23)CN1CCc1ccccc1 (centres undefined),i
CCn1c(C)csc1=NC(=O)c1ccccc1O,i
Cc1cc(N2CCOCC2)nc2ccc(NC(=O)CCC(=O)N3CC(C)CC(C)C3)cc12 (centres undefined),i
O=[N+]([O-])c1ccc(S(=O)(=O)Nc2ccccc2)cc1,i
Cc1ccn2c(Nc3ccc4c(c3)OCO4)c(-c3ccccn3)nc2c1,31.0%*
